Here are results for 40 compounds from PubChem BioAssay (NCI).

Where “and” joins values, the source holds several entries; their conditions need not be identical. Equal values may be shown once. The panel holds about 83,000 compounds, 20% with a hit somewhere; the sample as a whole holds those more often.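 Cell lines were cultured in 96-well plates, exposed to a single compound concentration, and assessed for percent growth 48 hours later.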 Calls of active or inactive are those of the source. The calls were made as follows: active = growth percent below 10; inactive = the rest.

The test system of this assay is MDA-MB-468 breast. In words: NCI-60 one-dose screen, 48 h (100 = growth as untreated, 0 = no growth, -100 = all killed). Particulars: 10 µM unless noted.
On to `Cc1cn(-c2cc(NC(=O)c3cncc(C#Cc4cnc(N)c5ncccc45)c3)cc(C(F)(F)F)c2)cn1`, for which the growth was 67.3% (inactive).

For the compound `O=C1C2CC=CCC2C(=O)N1CNc1ccc(Cl)cc1` (stereo not given), the growth is 91% (inactive).

Regarding `O=C(CCl)c1ccc2c(c1)Nc1ccccc1S2`, the growth was 75.7% (inactive) and 64.9% (inactive).

As for `Cc1cccc(C)c1NC(=O)c1sc2nc3c(cc2c1N)C(=O)CCC3`, the growth was 34.3% (inactive).

Turning to `CCc1ccc(NC(=O)N[C@@H](Cc2cccc(F)c2)C(=O)N[C@@H]2C(=O)N3CCC[C@H]3C(=O)N3CCCC[C@H]3C(=O)N[C@@H](C)C(=O)N3C[C@H](C)C[C@H]3C(=O)O[C@H]2C)c(F)c1`, the growth is -18.2% (active).

With `CCO/C=N/C1=C(C#N)C(c2ccc(Cl)cc2)c2sc3c(F)cccc3c2O1` (stereo not given), the growth is 54.3% (inactive).

As to `O=C(Nc1ccc2c(c1)OCCO2)C(=O)c1c[nH]c2ccccc12`, the growth was -0.365% (active).

On to `COc1ccc(-c2nc3cc(Cl)c(Cl)cc3n2CC(=O)N=Nc2c(O)[nH]c3ccc(OC)cc23)cc1`, for which the growth is 42.4% (inactive).

In the case of `O=C1NC(=S)NC(=O)C1CC(=O)n1c(-c2ccccc2)nc2ccccc21`, the growth was 105% (inactive).

On to `CN(C)c1ccc(-c2nc(-c3ccccc3)c(-c3ccccc3)[nH]2)cc1`, for which the growth was 114% (inactive).

Consider `Cc1ccc(C(=O)N/N=C/c2cccc(Oc3ccccc3)c2)cn1`, for which the growth was 58.6% (inactive).

In the case of `CCCN1C(=O)N(CCC)C2C1NC(=S)N2/N=C/C=C/c1ccccc1OC` (stereo not given), the growth was 1.14% (active).

As for `COc1cc(/C=C2\CN(C)C/C(=C\c3cc(CN4CCCCC4)c(O)c(OC)c3)C2=O)cc(CN2CCCCC2)c1O`, the growth is 13% (inactive).

Consider `Nc1ccc(-n2c(=O)oc3ccc(Cl)cc3c2=O)c(Cl)c1`, for which the growth was -6.87% (active).

Take `CCCCCCCCCCCC(=O)[O][Sn]([CH2]CCC)([CH2]CCC)[CH2]CCC`: the growth is -79.4% (active).

Take `COc1cc2nc(Cl)nc(Nc3cccc(C4=Nc5c(N)nc(N)nc5NC(c5ccc(Br)cc5)C4)c3)c2cc1OC` (stereo not given): the growth was 90.3% (inactive).

In the case of `C#Cc1cccc(Nc2nc3cc([N+](=O)[O-])ccc3nc2Nc2ccc(O)cc2)c1`, the growth is 27.1% (inactive).

Regarding `Cc1ccc2c(C3C(C#N)=C(N)Oc4cc5ccccc5cc43)cc(=O)oc2c1` (stereo not given), the growth was 30.3% (inactive).

As for `O=C(/C=C/C12c3ccccc3C(c3ccccc31)C1C(=O)NC(=O)C12)c1ccncc1` (stereo not given), the growth was 6.35% (active).

Turning to `C/C(=N\NC(=O)CSc1nc2ccccc2c(=O)n1CCc1ccc(S(N)(=O)=O)cc1)c1ccccn1`, the growth is 25.3% (inactive).

As for `COc1cnc2c(c1)C(=O)c1c-2n(CCCNC2=NCCS2)c(=O)c2cc([N+](=O)[O-])ccc12`, the growth is -39% (active).

With `COc1ccc(/C(C#N)=C2C=C/C(=N/O)c3ccccc3\2)cc1`, the growth is 37.1% (inactive).

`O=C(O)c1ccc(-n2cc(CNc3cc(F)c(F)c(F)c3)c(-c3cccc(F)c3)n2)cc1`: the growth is 95.4% (inactive).

On to `COc1ccc(-c2nc(SC(C)C)nc(NNC(N)=O)c2C#N)cc1`, for which the growth was 80.5% (inactive).

As for `CC(=O)Nc1ccc(S(=O)(=O)n2ccc(-c3ccc4c(c3)CCC(C)(C)O4)n2)cc1`, the growth is 24.9% (inactive).

Take `C/C(=N\O)c1ccc(Cl)cc1`: the growth is 108% (inactive).

On to `CCOC(=O)c1c(C)nc2ccccc2c1/C=C/c1ccc(OC)cc1`, for which the growth is 20.6% (inactive).

`COc1cc(F)c(/C=C/c2cc(/C=C/c3cc(OC)c(OC)cc3F)on2)cc1OC`: the growth was 77.6% (inactive).

`Cc1cc(Cl)nc(N(CCNc2ccnc3cc(Cl)ccc23)Cc2ccco2)n1`: the growth was 29.9% (inactive).

Regarding `CCOC(=O)/C(=C/CC/C(C)=C/CC/C(C)=C/CCc1ccoc1)CC(=O)N1CCCCC1`, the growth is 0.246% (active).

On to `CCN(CC)CCNc1ccc(CO)c2sc3ccccc3c(=O)c12`, for which the growth is -41.4% (active).

For `C[C@@H]1O[C@@H](O[C@H]2[C@@H](OC(=O)[C@]34CCC(C)(C)C[C@H]3C3=CC[C@@H]5[C@@]6(C)C[C@H](O)[C@H](O[C@@H]7O[C@H](CO)[C@@H](O)[C@H](O)[C@H]7O)[C@@](C)(CO)[C@@H]6CC[C@@]5(C)[C@]3(C)C[C@H]4O)OC[C@@H](O)[C@@H]2O)[C@H](O)[C@H](O[C@@H]2OC[C@@H](O)[C@H](O[C@@H]3OC[C@](O)(CO)[C@H]3O[C@@H]3OC[C@@H](O)[C@H](O)[C@H]3O)[C@H]2O)[C@H]1O[C@@H]1OC[C@](O)(CO)[C@H]1O`, the growth was -24.2% (active).

For the compound `COCCOC(=O)NC(=O)Nc1ccc(C(=O)c2ccc(Cl)cc2)cc1`, the growth was -8.24% (active).

For the compound `S=C(Nc1ccccc1)c1ccccn1`, the growth was 101% (inactive).

For the compound `CCCCCCCN(CCCCCCC)C(=N)c1ccnc2ccccc12`, the growth is -83.5% (active).

Turning to `Cc1ccc(C(=O)CSc2nc3ccccc3c(=O)n2C)cc1`, the growth was 82.6% (inactive).

`NC(CSC(c1ccccc1)(c1ccccc1)c1cccc2ccccc12)C(=O)O` (stereo not given): the growth is 86% (inactive).

With `COc1ccc(C(=O)/C=C/c2ccc(Cl)cc2)cc1S(=O)(=O)Nc1c(N)nc(SC)[nH]c1=O`, the growth is 47.3% (inactive).

For the compound `Cn1ccc2c1CC1CN(Cc3ccco3)C(=O)C1C2C(=O)O` (stereo not given), the growth is 104% (inactive).

Take `O=C1CNc2cc(Cl)ccc2N1`: the growth is 117% (inactive).
